PubChem BioAssay (Tox21)
Values joined by “and” are separate entries in the source; they are usually repeats but may differ in a detail not shown here. Identical values can stand only once. Inconclusive results are not listed. Some structures have more than one record in an assay (separate samples or runs), and their calls can disagree. Active and inactive are the calls of the source. Unless noted, calls follow the shape of the dose curve; as a rule, active = well fitted curve in the direction sought with a large enough effect in the repeat runs; inconclusive = weak or mixed curves; inactive = no such curve, though single readings can be large; an effect the other way counts as inactive or inconclusive.

How the values were obtained:
[1] = biological target: Thyrotropin-releasing hormone receptor (Homo sapiens) (UniProt P34981); test: qHTS assay to identify small molecule agonists of the thyrotropin-releasing hormone receptor (TRHR) signaling pathway (AID 1346891; calls by dose curve; also: potency is read from the fitted curve at half-maximal effect; as to activation: series mostly up to about 58 µM)
Sequence of Thyrotropin-releasing hormone receptor (Homo sapiens) (P34981 whole entry, looked up): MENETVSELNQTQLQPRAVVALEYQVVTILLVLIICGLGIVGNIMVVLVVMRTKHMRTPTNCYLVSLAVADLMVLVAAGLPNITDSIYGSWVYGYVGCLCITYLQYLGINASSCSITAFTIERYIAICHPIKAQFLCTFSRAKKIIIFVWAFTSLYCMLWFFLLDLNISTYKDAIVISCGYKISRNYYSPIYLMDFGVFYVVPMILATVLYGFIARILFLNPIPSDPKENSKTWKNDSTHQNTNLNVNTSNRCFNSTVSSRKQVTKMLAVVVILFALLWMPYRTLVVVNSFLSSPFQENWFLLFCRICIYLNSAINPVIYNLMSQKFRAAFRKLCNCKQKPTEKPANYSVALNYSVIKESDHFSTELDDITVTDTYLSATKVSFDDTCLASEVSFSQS
Procedure, shortened: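 TRHR-expressing HEK293 cells were plated 18 h at 37 °C/5% CO2, loaded with calcium dye 2 h at 37 °C, then given compound in DMSO; fluorescence was read kinetically for 3 min at 1 s intervals.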

[2] = Human pregnane X receptor (PXR) small molecule agonists, qHTS cell viability counter screen (AID 1346977); also: nearly all actives have a fitted effect of over 50% in size; also: potency is read from the fitted curve at half-maximal effect
Procedure, shortened: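 PXR-Luc HepG2 cells in medium with 5% charcoal-stripped FBS were pre-incubated 5hr, then exposed to compounds for 24hr at 37C. Viability was read in the same wells by CellTiter-Fluor fluorescence, reagent added after 23hr with a 1hr incubation.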

[3] = Caspase-3/7 induction in HepG2 cells by small molecules, qHTS assay (AID 1346978); also: nearly all actives have a fitted effect of over 15% in size; also: potency is read from the fitted curve at half-maximal effect
Procedure, shortened: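 Wild-type HepG2 cells (2,000/well) were settled 5 h at 37 C, 5% CO2, then exposed to compounds in DMSO for 17 h. Caspase-3/7 activity was read by luminescence 30 min after adding Caspase-Glo 3/7 reagent at room temperature.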

[4] = Caspase-3/7 induction in CHO-K1 cells by small molecules, qHTS cell viability counter screen (AID 1346979); also: nearly all actives have a fitted effect of over 35% in size; also: potency is read from the fitted curve at half-maximal effect
Procedure, shortened: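 Wild-type CHO-K1 cells were seeded at 1,500 per well, rested 5hr at 37 C, then exposed to compounds in DMSO. After 16hr, CellTiter-Fluor reagent was added and fluorescence read 1hr later as the viability measure.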

[5] = Caspase-3/7 induction in CHO-K1 cells by small molecules, qHTS assay (AID 1346980); also: nearly all actives have a fitted effect of over 15% in size
Procedure, shortened: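 Wild-type cells were seeded at 1,500 per well and settled 5 hr at 37 C, 5% CO2, then exposed to DMSO-dissolved compounds for 17 hr. Caspase-Glo 3/7 reagent was added, and luminescence was read after 30min at room temperature.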

[6] = Caspase-3/7 induction in HepG2 cells by small molecules, qHTS cell viability counter screen (AID 1346981); also: series mostly up to about 92 µM; nearly all actives have a fitted effect of over 30% in size
Procedure, shortened: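 Wild-type HepG2 cells (2,000/well) were allowed to settle for 5 hr at 37 C, 5% CO2, then dosed with compounds in DMSO by pin transfer. After 16 hr at 37 C, CellTiter-Fluor was added and fluorescence read 1 hr later.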

[7] = biological target: Nuclear receptor subfamily 1 group I member 2 (Homo sapiens) (UniProt O75469); test: Human pregnane X receptor (PXR) small molecule agonists, qHTS assay (AID 1346982); also: nearly all actives have a fitted effect of over 35% in size; also: potency is read from the fitted curve at half-maximal effect
Sequence of Nuclear receptor subfamily 1 group I member 2 (Homo sapiens) (O75469 whole entry, looked up): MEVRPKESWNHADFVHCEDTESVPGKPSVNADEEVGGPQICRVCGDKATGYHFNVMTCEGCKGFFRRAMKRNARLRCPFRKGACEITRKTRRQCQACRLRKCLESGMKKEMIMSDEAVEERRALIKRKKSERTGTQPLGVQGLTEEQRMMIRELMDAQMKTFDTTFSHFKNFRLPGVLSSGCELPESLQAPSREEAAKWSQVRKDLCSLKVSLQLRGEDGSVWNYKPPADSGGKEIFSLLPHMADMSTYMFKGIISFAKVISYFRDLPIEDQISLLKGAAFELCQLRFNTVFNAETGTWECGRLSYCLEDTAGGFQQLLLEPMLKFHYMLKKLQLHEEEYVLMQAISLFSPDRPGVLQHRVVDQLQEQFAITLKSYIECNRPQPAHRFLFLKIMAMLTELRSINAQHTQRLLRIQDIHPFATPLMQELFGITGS
Procedure, shortened: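 PXR-Luc HepG2 cells (CYP3A4 promoter-driven luciferase) were seeded in medium with 5% charcoal-stripped FBS, left 5 hr at 37 C, then exposed to compounds in DMSO for 24 hr. Luminescence was read after ONE-Glo addition.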

[8] = biological target: Nuclear receptor subfamily 1 group I member 2 (Rattus norvegicus) (UniProt Q9R1A7); test: Rat pregnane X receptor (rPXR) activation by small molecules, qHTS assay (AID 1346983); settings: rPXR luciferase reporter cells, One-Glo luminescence, 24 h; max activation: stronger effect = higher value; also: nearly all actives have a fitted effect of over 20% in size
Sequence of Nuclear receptor subfamily 1 group I member 2 (Rattus norvegicus) (Q9R1A7 whole entry, looked up): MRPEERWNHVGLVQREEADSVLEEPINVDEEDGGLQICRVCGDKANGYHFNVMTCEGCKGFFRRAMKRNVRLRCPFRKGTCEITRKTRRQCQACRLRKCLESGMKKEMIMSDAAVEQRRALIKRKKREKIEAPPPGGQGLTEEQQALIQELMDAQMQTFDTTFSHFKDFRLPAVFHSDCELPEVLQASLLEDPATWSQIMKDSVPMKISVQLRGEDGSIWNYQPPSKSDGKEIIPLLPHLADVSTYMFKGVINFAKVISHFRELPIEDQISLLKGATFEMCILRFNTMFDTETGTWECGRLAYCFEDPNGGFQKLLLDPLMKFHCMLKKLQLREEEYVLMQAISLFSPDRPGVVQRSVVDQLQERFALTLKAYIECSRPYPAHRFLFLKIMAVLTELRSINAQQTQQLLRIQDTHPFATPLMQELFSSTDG
Procedure, shortened: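 Cell-based rPXR luciferase reporter assay, 2,000 cells per well, rested 5hr at 37 C before compound addition in DMSO, then 24 hr at 37 C. One-Glo reagent was added and luminescence read after 30 min at room temperature.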

[9] = biological target: Nuclear receptor subfamily 1 group I member 2 (Homo sapiens) (UniProt O75469); test: CYP3A4 induction through human pregnane X receptor (PXR) by small molecules, qHTS assay (AID 1346984); also: nearly all actives have a fitted effect of over 40% in size
Procedure, shortened: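 DPX-2 cells (HepG2 co-transfected with PXR and CYP3A4 promoter-luciferase) treated with compounds 24 h at 37C; luciferin-IPA CYP3A4 substrate 3uM final added for 3 h, then One-Glo; luminescence read. qHTS format.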

[10] = biological target: Cytochrome P450 2D6 (Homo sapiens) (UniProt P10635); test: Cytochrome P450 Family 2 Subfamily D Member 6 (CYP2D6) small molecule antagonists: luciferase reporter qHTS assay (AID 1671196); also: nearly all actives have a fitted effect of over 50% in size; also: potency is read from the fitted curve at half-maximal effect
Sequence of Cytochrome P450 2D6 (Homo sapiens) (P10635 whole entry, looked up): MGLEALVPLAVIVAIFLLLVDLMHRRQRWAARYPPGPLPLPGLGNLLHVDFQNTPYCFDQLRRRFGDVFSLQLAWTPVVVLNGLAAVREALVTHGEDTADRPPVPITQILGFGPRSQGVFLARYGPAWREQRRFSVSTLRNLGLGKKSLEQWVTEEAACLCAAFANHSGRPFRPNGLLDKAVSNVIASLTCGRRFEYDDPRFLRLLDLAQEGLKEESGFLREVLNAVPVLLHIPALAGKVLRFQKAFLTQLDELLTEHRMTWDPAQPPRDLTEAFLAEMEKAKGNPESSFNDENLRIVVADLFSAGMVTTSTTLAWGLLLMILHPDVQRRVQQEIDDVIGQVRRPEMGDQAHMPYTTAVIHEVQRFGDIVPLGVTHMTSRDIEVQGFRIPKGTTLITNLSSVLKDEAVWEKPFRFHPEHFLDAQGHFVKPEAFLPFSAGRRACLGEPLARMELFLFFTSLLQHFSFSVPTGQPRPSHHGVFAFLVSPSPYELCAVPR
Procedure, shortened: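 CYP2D6 enzyme–substrate mix was held with compound for 10 min at room temperature, then NADPH regeneration solution was added and the reaction ran 1 h at room temperature. Luciferin product was detected by luminescence after 20 min with detection reagent.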

[11] = biological target: Cytochrome P450 2C19 (Homo sapiens) (UniProt P33261); test: Cytochrome P450 Family 2 Subfamily C Member 19 (CYP2C19) small molecule antagonists: luciferase reporter qHTS assay (AID 1671197); also: nearly all actives have a fitted effect of over 65% in size; also: potency is read from the fitted curve at half-maximal effect
Sequence of Cytochrome P450 2C19 (Homo sapiens) (P33261 whole entry, looked up): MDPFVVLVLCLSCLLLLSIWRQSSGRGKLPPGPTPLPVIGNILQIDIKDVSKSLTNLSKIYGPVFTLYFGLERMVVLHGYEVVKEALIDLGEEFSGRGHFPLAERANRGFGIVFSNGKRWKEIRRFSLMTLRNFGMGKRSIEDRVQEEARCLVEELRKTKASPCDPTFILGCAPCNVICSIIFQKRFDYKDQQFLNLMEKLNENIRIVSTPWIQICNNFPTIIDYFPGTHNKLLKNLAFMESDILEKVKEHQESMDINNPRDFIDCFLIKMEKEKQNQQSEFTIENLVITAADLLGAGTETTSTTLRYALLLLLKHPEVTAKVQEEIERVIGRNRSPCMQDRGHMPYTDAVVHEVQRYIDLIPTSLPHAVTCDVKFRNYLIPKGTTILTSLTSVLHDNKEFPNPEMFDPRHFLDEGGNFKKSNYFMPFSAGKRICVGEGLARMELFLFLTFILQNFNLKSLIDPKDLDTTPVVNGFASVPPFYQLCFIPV
Procedure, shortened: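 P450-Glo CYP2C19 system: enzyme-substrate mix with compound 10 min at room temperature, then NADPH regeneration solution, 1 h at 37C. Proluciferin-to-luciferin conversion detected by luminescence after 20 min with detection reagent; ketoconazole as positive control.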

[12] = biological target: Cytochrome P450 1A2 (Homo sapiens) (UniProt P05177); test: Cytochrome P450 Family 1 Subfamily A Member 2 (CYP1A2) small molecule antagonists: luciferase reporter qHTS assay (AID 1671199); also: nearly all actives have a fitted effect of over 50% in size; also: potency is read from the fitted curve at half-maximal effect
Sequence of Cytochrome P450 1A2 (Homo sapiens) (P05177 whole entry, looked up): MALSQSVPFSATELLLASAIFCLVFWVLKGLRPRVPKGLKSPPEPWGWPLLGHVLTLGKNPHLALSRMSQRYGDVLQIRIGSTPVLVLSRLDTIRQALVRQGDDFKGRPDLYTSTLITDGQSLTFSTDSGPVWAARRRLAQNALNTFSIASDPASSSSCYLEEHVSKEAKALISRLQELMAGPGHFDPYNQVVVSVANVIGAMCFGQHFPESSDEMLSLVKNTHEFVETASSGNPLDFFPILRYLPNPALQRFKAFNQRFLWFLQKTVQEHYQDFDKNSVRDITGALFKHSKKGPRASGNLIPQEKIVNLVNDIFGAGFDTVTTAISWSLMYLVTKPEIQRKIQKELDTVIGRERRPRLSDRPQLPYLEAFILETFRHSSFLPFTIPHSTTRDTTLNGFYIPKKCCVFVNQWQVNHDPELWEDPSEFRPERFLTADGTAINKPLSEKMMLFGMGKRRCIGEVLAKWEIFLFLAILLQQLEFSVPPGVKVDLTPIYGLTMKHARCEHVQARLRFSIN
Procedure, shortened: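 Human CYP1A2 activity measured with a P450-Glo proluciferin substrate; compounds in DMSO preincubated 10 min at room temperature with enzyme-substrate mix, then NADPH regeneration system added for 1 h. Luciferin detection reagent, 20 min, luminescence read.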

[13] = biological target: Cytochrome P450 2C9 (Homo sapiens) (UniProt P11712); test: Cytochrome P450 Family 2 Subfamily C Member 9 (CYP2C9) small molecule antagonists: luciferase reporter qHTS assay (AID 1671198); also: nearly all actives have a fitted effect of over 50% in size; also: potency is read from the fitted curve at half-maximal effect
Sequence of Cytochrome P450 2C9 (Homo sapiens) (P11712 whole entry, looked up): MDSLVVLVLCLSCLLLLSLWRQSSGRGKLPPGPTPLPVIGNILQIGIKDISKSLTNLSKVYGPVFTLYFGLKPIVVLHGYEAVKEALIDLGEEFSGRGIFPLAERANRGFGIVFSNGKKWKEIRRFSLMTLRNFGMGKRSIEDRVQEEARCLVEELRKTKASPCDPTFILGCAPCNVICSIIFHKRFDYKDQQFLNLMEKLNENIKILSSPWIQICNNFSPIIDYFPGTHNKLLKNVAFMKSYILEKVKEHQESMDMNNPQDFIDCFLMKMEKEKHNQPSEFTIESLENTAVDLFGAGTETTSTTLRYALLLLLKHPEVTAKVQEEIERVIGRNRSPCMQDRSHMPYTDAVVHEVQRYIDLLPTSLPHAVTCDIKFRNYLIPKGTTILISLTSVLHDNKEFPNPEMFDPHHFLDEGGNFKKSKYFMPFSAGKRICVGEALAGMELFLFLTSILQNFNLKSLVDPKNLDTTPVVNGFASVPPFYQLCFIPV
Procedure, shortened: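 CYP2C9 activity was measured with a P450-Glo proluciferin substrate. Enzyme–substrate mix was held with compound for 10 min at room temperature, then NADPH regeneration solution was added for 1 h at 37C. Luciferin product was read as luminescence.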

[14] = biological target: Voltage-gated inwardly rectifying potassium channel KCNH2 (Homo sapiens) (UniProt Q12809); test: Human Ether-a-go-go-Related Gene (hERG) channel small molecule antagonists: fluorescence cell-based qHTS assay (AID 1671200)
Sequence of Voltage-gated inwardly rectifying potassium channel KCNH2 (Homo sapiens) (Q12809 whole entry, looked up): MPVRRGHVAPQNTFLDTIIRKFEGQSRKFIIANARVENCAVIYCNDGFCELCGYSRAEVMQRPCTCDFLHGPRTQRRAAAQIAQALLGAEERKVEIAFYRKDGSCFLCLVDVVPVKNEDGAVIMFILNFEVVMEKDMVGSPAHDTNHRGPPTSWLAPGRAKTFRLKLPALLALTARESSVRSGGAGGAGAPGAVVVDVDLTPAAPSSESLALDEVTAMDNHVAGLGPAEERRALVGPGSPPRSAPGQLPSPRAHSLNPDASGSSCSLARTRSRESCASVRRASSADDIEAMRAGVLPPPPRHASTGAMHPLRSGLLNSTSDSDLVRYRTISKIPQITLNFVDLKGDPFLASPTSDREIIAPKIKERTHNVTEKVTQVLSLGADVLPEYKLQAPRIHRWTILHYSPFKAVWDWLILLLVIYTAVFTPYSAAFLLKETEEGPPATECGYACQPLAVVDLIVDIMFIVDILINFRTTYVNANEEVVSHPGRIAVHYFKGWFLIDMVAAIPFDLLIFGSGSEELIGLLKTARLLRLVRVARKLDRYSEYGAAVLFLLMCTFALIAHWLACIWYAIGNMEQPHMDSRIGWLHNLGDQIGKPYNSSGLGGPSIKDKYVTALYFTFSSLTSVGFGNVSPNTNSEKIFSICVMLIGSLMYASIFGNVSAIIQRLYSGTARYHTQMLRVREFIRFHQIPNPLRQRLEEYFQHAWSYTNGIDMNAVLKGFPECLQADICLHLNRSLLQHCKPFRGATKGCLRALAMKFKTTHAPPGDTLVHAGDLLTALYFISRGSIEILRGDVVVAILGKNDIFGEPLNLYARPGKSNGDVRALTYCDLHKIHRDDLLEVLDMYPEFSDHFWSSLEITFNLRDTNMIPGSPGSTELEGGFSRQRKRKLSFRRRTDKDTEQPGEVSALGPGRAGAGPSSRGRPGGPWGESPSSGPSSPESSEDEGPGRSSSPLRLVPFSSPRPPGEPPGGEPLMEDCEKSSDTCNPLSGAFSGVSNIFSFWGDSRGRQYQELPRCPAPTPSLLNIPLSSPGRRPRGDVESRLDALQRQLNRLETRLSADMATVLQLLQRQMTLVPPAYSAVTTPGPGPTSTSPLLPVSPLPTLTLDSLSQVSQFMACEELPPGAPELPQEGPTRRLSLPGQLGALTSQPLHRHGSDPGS
Procedure, shortened: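 U2OS cells expressing the channel were plated at 1000 cells/well, incubated overnight at 37 C, then loaded with FluxOR II thallium-sensitive dye for 1 h at room temperature in the dark, with a further 10 min at room temperature before stimulation.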

[15] = biological target: Cytochrome P450 3A4 (Homo sapiens) (UniProt P08684); test: Cytochrome P450 Family 3 Subfamily A Member 4 (CYP3A4) small molecule antagonists: luciferase reporter qHTS assay (AID 1671201)
Sequence of Cytochrome P450 3A4 (Homo sapiens) (P08684 whole entry, looked up): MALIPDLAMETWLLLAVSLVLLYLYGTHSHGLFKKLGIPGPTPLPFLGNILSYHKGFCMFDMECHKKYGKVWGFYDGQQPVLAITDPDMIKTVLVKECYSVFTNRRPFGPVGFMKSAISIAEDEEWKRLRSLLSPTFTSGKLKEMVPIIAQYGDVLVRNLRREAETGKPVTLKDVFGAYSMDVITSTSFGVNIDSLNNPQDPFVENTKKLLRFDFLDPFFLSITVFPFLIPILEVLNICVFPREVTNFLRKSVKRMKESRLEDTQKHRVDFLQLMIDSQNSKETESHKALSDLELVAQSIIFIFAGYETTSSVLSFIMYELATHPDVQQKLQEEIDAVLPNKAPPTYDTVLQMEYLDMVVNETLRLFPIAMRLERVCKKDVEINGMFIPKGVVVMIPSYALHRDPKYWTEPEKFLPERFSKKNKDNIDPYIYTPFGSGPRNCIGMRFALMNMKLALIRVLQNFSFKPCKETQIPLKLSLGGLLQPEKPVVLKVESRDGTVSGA
Procedure, shortened: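 P450-Glo CYP3A4 system with proluciferin substrate; compounds preincubated 10 min RT with enzyme-substrate mix, then NADPH regeneration added for 1 h RT. Detection reagent 20 min, luminescence read as relative luminescence units.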
% is scaled to controls: 0 for no effect and ±100 for the full control effect.

CNC[C@H](O)[C@@H](O)[C@H](O)[C@H](O)CO
inactive: Potency [1] | Potency [2] | Potency [3] | Potency [4] | Potency [5] | Potency [6] | Potency [7] | max activation [8] -2.23% | outcome [9] | Potency [10] | Potency [11] | Potency [12]

C=C(C#N)C(=O)OCC
inactive and 61.1 µM (active): Potency [4]
active: Potency [10] 44.7 µM
inactive and 63.3 µM (active): Potency [13]
inactive and 56.4 µM (active): Potency [11]
inactive: Potency [1] | Potency [2] | Potency [3] | Potency [5] | Potency [6] | Potency [7] | Potency [12] | Potency [14]

O=C(c1ccc(O)cc1)c1ccc(O)cc1O
inactive: Potency [1] | Potency [2] | Potency [3] | Potency [4] | Potency [5] | Potency [6] | Potency [13] | Potency [14]
active: Potency [7] 61.8 µM and 48.6 µM | Potency [10] 36 µM and 35.6 µM | Potency [12] 28.6 µM and 35.6 µM
32.1 µM (active) and inactive: Potency [11]

COC(=O)c1ccc(C(=O)OC)cc1
18.1 µM (active) and inactive: Potency [11]
7.08 µM (active) and inactive: Potency [2]
9.82 µM (active) and inactive: Potency [3]
40.5 µM (active) and inactive: Potency [13]
active: Potency [12] 25.5 µM and 10 µM
inactive: Potency [1] | Potency [5] | Potency [6] | Potency [10]
2.2 µM (active) and inactive: Potency [7]
780 nM (active) and inactive: Potency [4]

NC(=O)/N=N/C(N)=O
inactive: Potency [1] | Potency [2] | Potency [3] | Potency [4] | Potency [5] | Potency [6] | Potency [7] | Potency [10] | Potency [14] | Potency [15]
active: Potency [11] 3.18 µM and 5.64 µM | Potency [13] 4 µM and 3.99 µM | Potency [12] 17.9 µM and 15.9 µM

O=[N+]([O-])c1cccc(Cl)c1
inactive: Potency [1] | Potency [2] | Potency [3] | Potency [4] | Potency [5] | Potency [6] | Potency [7] | Potency [10] | Potency [11] | Potency [13] | Potency [12] | Potency [14] | Potency [15]

CC1=CC[C@H]2C[C@@H]1C2(C)C
inactive: Potency [1] | Potency [2] | Potency [3] | Potency [4] | Potency [5] | Potency [6] | Potency [7] | Potency [10] | Potency [11] | Potency [13] | Potency [12] | Potency [15]

COC(=O)c1ccccc1O
34.4 µM (active) and inactive: Potency [7]
active: Potency [12] 6.35 µM
inactive: Potency [1] | Potency [2] | Potency [3] | Potency [4] | Potency [5] | Potency [6] | max activation [8] -0.564% | outcome [9] | Potency [10] | Potency [13] | Potency [14] | Potency [15]
35.7 µM (active) and inactive: Potency [11]

CN(C)c1cccc(O)c1
inactive: Potency [1] | Potency [2] | Potency [3] | Potency [4] | Potency [5] | Potency [6] | Potency [14]
active: Potency [7] 49.3 µM and 54.5 µM | Potency [10] 40.5 µM | Potency [11] 2.56 µM and 3.56 µM | Potency [13] 16.1 µM and 12.6 µM | Potency [12] 32.2 µM and 31.7 µM

COCC(C)O (stereo unspecified)
inactive: Potency [1] | Potency [2] | Potency [3] | Potency [4] | Potency [5] | Potency [6] | Potency [7] | Potency [10] | Potency [11] | Potency [13] | Potency [12] | Potency [14]

CCCCC(CC)COC(C)=O (stereo unspecified)
inactive: Potency [1] | Potency [2] | Potency [3] | Potency [4] | Potency [5] | Potency [6] | Potency [7] | Potency [10] | Potency [11] | Potency [13] | Potency [12] | Potency [14] | Potency [15]

CC(C)NCC(O)COc1cccc2ccccc12 (stereo unspecified)
inactive and 43.7 µM (active): Potency [1]
inactive: Potency [3] | Potency [4] | Potency [5] | Potency [6]
active: Potency [2] 39.8 µM

c1ccc2[nH]cnc2c1
inactive: Potency [1] | Potency [2] | Potency [3] | Potency [4] | Potency [5] | Potency [6] | Potency [7] | Potency [10] | Potency [11] | Potency [13] | Potency [12] | Potency [14] | Potency [15]

c1ccc2ccccc2c1
inactive: Potency [1] | Potency [2] | Potency [3] | Potency [4] | Potency [5] | Potency [6] | Potency [7] | max activation [8] -0.655% | outcome [9] | Potency [10] | Potency [11] | Potency [13] | Potency [15]
70.7 µM (active) and inactive: Potency [12]

NS(=O)(=O)c1cc2c(cc1Cl)NC=NS2(=O)=O
inactive: Potency [1] | Potency [2] | Potency [3] | Potency [4] | Potency [5] | Potency [6]
